Source: PubChem
Sampled rows, rich in hits. Any-hit rate of the full collection: about 1.9%.
H9c2 protect: myocardial damage modulation in H9c2 cells; hit rate 0.63% among 360,000; AID 588492; H9c2 cardiomyocytes, H2O2 injury protection, ATPLite, 2 h; protection from H2O2 cell death, % at 20 µM;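 active = compounds giving at least 50% protection of heart cells from peroxide-induced death in the single-dose screen, raw or plate-pattern-corrected value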;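 also: 0% = DMSO wells with peroxide and 100% = DMSO wells without peroxide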
ATG4B inhibitor: ATG4B (human) cysteine protease inhibition; inhibition, % at 8.33 µM; hit rate 0.51% among 340,000; ATG4B cleavage of LC3-PLA2, NBD-HPC fluorescence, 1 h; Q9Y4P1; in the data active = inhibition above about 40%
Target sequence (Q9Y4P1 whole entry, looked up): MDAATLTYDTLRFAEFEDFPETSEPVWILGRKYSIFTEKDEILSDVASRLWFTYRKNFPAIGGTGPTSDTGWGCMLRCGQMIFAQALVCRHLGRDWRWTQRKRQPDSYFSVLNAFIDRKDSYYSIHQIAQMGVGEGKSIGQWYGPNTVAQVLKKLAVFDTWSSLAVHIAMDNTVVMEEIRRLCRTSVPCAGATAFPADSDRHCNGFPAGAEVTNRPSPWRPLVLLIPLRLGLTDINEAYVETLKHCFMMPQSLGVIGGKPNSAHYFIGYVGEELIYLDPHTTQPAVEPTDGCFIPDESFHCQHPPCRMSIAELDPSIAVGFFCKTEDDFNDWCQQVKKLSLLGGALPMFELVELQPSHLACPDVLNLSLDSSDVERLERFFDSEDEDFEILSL
PP5 inh: blocks human protein phosphatase 5 activity | AID 1987 | P53041 | hit rate 0.18% among 320,000 | purified PP5c, OMFP substrate fluorescence | inhibition, % at 6.7 µM;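 active = inhibition above the campaign's mean inhibition across all tested compounds plus 3 SD, cut at about 9.5% in these data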;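 also: 0% = DMSO only and 100% = 100 µM cantharidin control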
PP1 inh: PP1-alpha (human) inhibition in PP5 counter-screen; purified PP1alpha, OMFP fluorescence; inhibition, % at 6.7 µM; hit rate 0.9% among 320,000;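 active = inhibition above the mean inhibition of all tested compounds plus 3 SD, computed separately for each screening campaign, cut at about 15% in these data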
PP1 inh confirm: confirmation of human PP1 phosphatase inhibitors; shares compounds with PP1 inh; purified PP1alpha, OMFP substrate fluorescence; inhibition, % at 6.7 µM; hit rate 52% among 1,900; AID 2358;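 active = mean PP1 inhibition above a set limit taken from the earlier primary screen, cut at about 15% in these data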
PP5 inh counter: PP5 phosphatase inhibition, counter-screen for PP1 inhibitors; hit rate 4% among 1,900; purified PP5c, OMFP fluorescence; shares compounds with PP1 inh; inhibition, % at 6.7 µM;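 active = mean PP5 inhibition over triplicate wells above about 9.5% taken from the earlier PP1 screen, limit read from the data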
Active calls of the source: *; . = no result shown.

SMILES	H9c2 protect	ATG4B inhibitor	PP5 inh	PP1 inh	PP1 inh confirm	PP5 inh counter
COC(=O)c1ccccc1-n1c(C)nc(=O)c(-c2ccccc2)c1C	2	0	.	.	.	.
COC(=O)c1ccc(C(=O)NC2CCSc3ccccc32)cc1 (centres undefined)	6	-5	2	2	.	.
CC1(C)CC(=O)C(C2C3=C(CC(C)(C)CC3=O)OC3=C2C(=O)CC(C)(C)C3)=C(O)C1	5	-3	1	-1	.	.
COc1cc(C(=O)NCCSc2ccc(F)cc2)cc(OC)c1OC	-8	-4	0	-3	.	.
Cc1cc(NC(=O)COC(=O)COc2ccc(C(=O)c3ccccc3)cc2)no1	10	-15	3	1	.	.
O=C(Nc1nnc(-c2ccccc2)o1)c1nc2ccccc2s1	14	-4	-1	25*	28*	-8
Cc1nnc(N2C(=O)C(O)=C(C(=O)c3ccco3)C2c2cccc([N+](=O)[O-])c2)s1 (centres undefined)	1	7	-2	-1	.	.
CCC(C)(C)NC(=O)C(c1cccn1C)N(Cc1ccc(OC)cc1)C(=O)Cn1nnc2ccccc21 (centres undefined)	-12	-10	0	30*	25*	2
COc1ccc(Cl)cc1C(=O)NNC(=O)CNC(=O)c1ccco1	9	-35	.	.	.	.
Cc1nn(-c2ccccc2)c2c1C(c1ccc([N+](=O)[O-])cc1)N1C(=N2)C(=O)Nc2ccccc21 (centres undefined)	43	5	3	10	.	.
Cn1c(=O)c(C(=O)NNC(=O)c2ccccc2Br)c(O)c2ccccc21	1	1	1	20*	15	-3
Cn1c(=NC(=O)c2ccc(S(=O)(=O)N3CCCc4ccccc43)cc2)sc2cc(S(C)(=O)=O)ccc21	-7	-6	1	-1	.	.
Cn1cnnc1SCC(=O)Nc1ccc(OCc2ccccc2)cc1	-13	-13	1	24*	4	-3
Cc1ccccc1NC(=O)CCC(=O)N/N=C/c1cc([N+](=O)[O-])ccc1O	44	-8	2	5	.	.
Cc1ccc(CNC(=O)c2ccc(N3CCC4(CC3)CC(c3cccc(Br)c3)=NO4)c(NC(=O)c3ccco3)c2)cc1	-1	-4	0	12	.	.
COc1ccc(CNC(=O)c2cc3c(C)nc4ccccc4c3o2)c(OC)c1	-30	-25	2	-2	.	.
O=C(NCCc1cn[nH]c1)c1ccc2oc(CCc3ccccc3)nc2c1	0	.	.	.	.	.
NC(=O)c1oc2ccccc2c1NC(=O)c1nc2ccccc2s1	9	1	-3	25*	16*	-6
CN(c1ccccc1)S(=O)(=O)c1ccc(C(=O)Nc2nnc(C3=COCCO3)o2)cc1	23	4	1	26*	15*	2
CC(C)CN(C(=O)CSc1n[nH]c(-c2cccs2)n1)C1CCS(=O)(=O)C1 (centres undefined)	15	-4	-2	-2	.	.
O=C(/C=C/c1ccccc1)NC(=S)NNC(=O)c1cnccn1	57*	-3	0	22*	24*	-3
Cc1ccc(C)c(NC(=O)CSc2nc3nc(-c4cccs4)cc(C(F)(F)F)c3c(=O)[nH]2)c1	-11	35	3	23*	14	-1
Cc1ccc(S(C)(=O)=O)cc1C(=O)OCC(=O)N(Cc1ccccc1)Cc1ccccc1	9	2	4	-5	.	.
Cc1ccc(C)c(NC(=O)C(OC(=O)c2ccc(CO)cc2)c2ccccc2)c1 (centres undefined)	2	1	.	.	.	.
COc1ccc(NC(=O)c2cc(-c3ccncc3)nc3ccc(Br)cc23)cc1OC	-5	-1	1	18*	24*	0
SMILES	H9c2 protect	ATG4B inhibitor	PP5 inh	PP1 inh	PP1 inh confirm	PP5 inh counter
Cc1ccc(C)c(NC(=O)COC(=O)c2cc3ccccc3oc2=O)c1	10	-6	1	4	.	.
CC1=C(C(=O)Nc2ccccc2C)C2(CCCC2)C(C(N)=O)C(=O)N1 (centres undefined)	1	6	-3	26*	-5	-6
COc1cc(/C=C2\C(=N)N3N=C(S(C)(=O)=O)SC3=NC2=O)cc(OC)c1OCCOc1ccccc1C	6	77*	8	30*	11	-1
Clc1ccc2nc(-c3ccccn3)c(Nc3ccc4c(c3)OCO4)n2c1	-1	24	3	46*	40*	-1
CCOc1ccc(S(=O)(=O)Nc2cc(S(=O)(=O)N3CCOCC3)ccc2OC)cc1	4	1	-1	-2	.	.
Cc1cc(N2CCCC2)ccc1NC(=O)CN1C(=O)NC2(CCCCC2)C1=O	-5	10	-2	-3	.	.
COC(=O)c1sc2nc(CSc3nc4ccc(C)cc4[nH]3)[nH]c(=O)c2c1C	10	-3	0	-3	.	.
O=C(N/N=C/c1cccc(F)c1)c1cc(-c2ccco2)nc2ccccc12	-15	11	-4	31*	11	-2
COc1ccc(/C=N/NC(=O)CCn2nc(C)cc2C)cc1O	-4	-2	1	1	.	.
O=C(N/N=C/c1cc([N+](=O)[O-])ccc1O)c1cccc(N2CCCC2=O)c1	39	-8	3	25*	21*	-5
O=C(c1ccc(Cl)c(Cl)c1)N1CCC(=O)N(C(COCc2cccc(Cl)c2)Cc2ccccc2)CC1 (centres undefined)	-6	4	4	20*	9	1
Cc1cc(NC(c2ccc(Cl)cc2)c2ccc3cccnc3c2O)no1 (centres undefined)	58*	-6	5	22*	15*	-2
Cc1ccccc1C(=O)N1CCc2cc(-c3nc(NC(=O)Cc4ccc5c(c4)OCO5)sc3C)ccc21	-8	5	4	19*	19*	3
COc1ccc(/C=N/Nc2nc(C)cc(-c3ccccc3)n2)c(OC)c1	4	-8	-2	-2	.	.
CNC(=S)Nc1cccc(S(=O)(=O)NCc2ccco2)c1	1	1	.	.	.	.
Cc1nnc(NC(=O)c2ccc(S(=O)(=O)N3CC(C)OC(C)C3)cc2)o1 (centres undefined)	6	-2	2	5	.	.
COCc1nnc(NC(=O)c2ccc(S(=O)(=O)N(C)Cc3ccccc3)cc2)o1	26	1	4	22*	17*	4
C1=C(c2cc3ccccc3cn2)CCCC1	-7	16	.	.	.	.
Nc1c(Cl)cc(-c2csc(N3CCCC3c3nc4cc(Cl)c(Cl)cc4n3CCCO)n2)cc1Cl (centres undefined)	-2	1	2	4	.	.
CCOC(=O)c1sc(N2C(=O)C(O)=C(C(=O)c3ccco3)C2c2cccc([N+](=O)[O-])c2)nc1C (centres undefined)	-3	12	2	39*	45*	5
Cc1onc(-c2ccccc2)c1C(=O)Nc1ccc(S(=O)(=O)Nc2nccs2)cc1	1	10	4	0	.	.
CCn1c(SCC(=O)Nc2nc3ccccc3s2)nc2c(c1=O)SC(C)C2 (centres undefined)	.	-2	4	3	.	.
COc1ccc(OCC(=O)Nc2ccccc2-c2ccccc2)cc1	4	3	2	8	.	.
